Inconclusive results are not listed. Calls of active or inactive are those of the source. The call rests on the fitted dose curve.
Tests used:
[1] = qHTS drug screen for cell cycle checkpoint inhibitors in PARPi-resistant BRCA-mutant ovarian cancer cell lines. (AID 1963452); details: PEO1/OlaR viability, CellTiter-Glo luminescence, 96 h; for Z-AUC: stronger effect = lower value; further: potency means the concentration at half of the fitted maximal effect
In short: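 PEO1, PEO4 and PEO1/OlaR ovarian cancer cells, 600 per well, exposed 96 h at 37C to a dilution series. Viability read by CellTiter-Glo luminescence, normalized to DMSO and empty wells; activity summarized as Z-AUC.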

[2] = qHTS for identification of novel therapeutic agents for treatment of microphthalmiaassociated transcription factor (MiT) renal cell carcinoma (RCC) (AID 1963991); details: CellTiter-Glo, 48 h, stronger effect = lower value
In short: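 Three TFE3-fusion RCC cell lines (UOK109, UOK124, UOK145), 500 cells/well, were exposed to the 1912-compound MIPE 4.0 library for 48 hours at 37 C. Viability was read by CellTiter-Glo luminescence, normalised to DMSO (100%) and empty wells (0%), with 11-concentration curve fits.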

[3] = measured here: PEO1 parental Z-AUC
[4] = TFE3-RCC UOK109 viability, measured here: UOK109 Z-AUC
[5] = TFE3-RCC viability, measured here: UOK124 Z-AUC
[6] = TFE3-RCC viability, measured here: UOK145 Z-AUC

COc1cc(Nc2ncc3c(n2)-c2ccc(Cl)cc2C(c2c(F)cccc2OC)=NC3)ccc1C(=O)O
Z-AUC [1]: -0.756 (inactive)
Z-AUC [1, 3]: -0.991
Z-AUC ([1]; measured here: PEO4 Z-AUC): -1.47

COc1cc(Oc2ccnc3cc(OC)c(OC)cc23)ccc1NC(=O)NC(C)c1nccs1 (configuration not stated)
Z-AUC [1]: -0.894 (inactive)
Z-AUC [1, 3]: -0.402
Z-AUC ([1]; measured here: PEO4 Z-AUC): -0.764

CCOc1cc(C(=O)Nc2ccc(Cl)c(-c3nc4ccccc4[nH]3)c2)cc(OCC)c1OCC
Z-AUC [1]: -0.941 (inactive)
Z-AUC [1, 3]: 0.578
Z-AUC ([1]; measured here: PEO4 Z-AUC): -0.467

COc1ccccc1[C@H](c1cccc2ccccc12)[C@@](C)(C#N)C(=O)N1CCC(c2cccc(C(F)(F)F)c2)CC1
Z-AUC [1]: 1.34 (inactive)
Z-AUC [1, 3]: 1.15
Z-AUC ([1]; measured here: PEO4 Z-AUC): 1.29

Cc1ccc(NC(=O)c2cccc(C(C)(C)C#N)c2)cc1Nc1ccc2ncn(C)c(=O)c2c1
Z-AUC [1]: 0.851 (inactive)
Z-AUC [1, 3]: 0.186
Z-AUC ([1]; measured here: PEO4 Z-AUC): 0.24

CS(=O)(=O)Oc1ccc2c(NC(N)=O)c(C(=O)c3ccc(Cl)cc3Cl)oc2c1
Z-AUC [1]: 1.2 (inactive)
Z-AUC [1, 3]: 1.13
Z-AUC ([1]; measured here: PEO4 Z-AUC): 1.11

Nc1nc2[nH]cc(CCc3ccc(C(=O)N[C@@H](CCC(=O)O)C(=O)O)cc3)c2c(=O)[nH]1
Z-AUC [1]: 1.34 (inactive)
Z-AUC [1, 3]: 1.12
Z-AUC ([1]; measured here: PEO4 Z-AUC): 1.26

C/C(=C\C(=O)Nc1ccccc1C(=O)O)c1ccc2ccccc2c1
Z-AUC [1]: 0.258 (inactive)
Z-AUC [1, 3]: 0.668
Z-AUC ([1]; measured here: PEO4 Z-AUC): 0.827

CC(C)c1onc(-c2c(Cl)cccc2Cl)c1COc1ccc(/C=C/c2cccc(C(=O)O)c2)c(Cl)c1
Z-AUC [1]: 0.394 (inactive)
Z-AUC [1, 3]: -0.0133
Z-AUC ([1]; measured here: PEO4 Z-AUC): 0.0704

COCCNCCCn1c(C(=O)CF)c(-c2ccc(C)cc2)c2c(N)ncnc21
Z-AUC [1]: 0.937 (inactive)
Z-AUC [1, 3]: 1.02
Z-AUC ([1]; measured here: PEO4 Z-AUC): 1.22

C[C@@H]1CN(Cc2ccc(F)cc2)[C@@H](C)CN1C(=O)c1cc2c(C(=O)C(=O)N(C)C)cn(C)c2cc1Cl
Z-AUC [1]: 0.142 (inactive)
Z-AUC [1, 3]: 0.03
Z-AUC ([1]; measured here: PEO4 Z-AUC): 0.299

Cn1cc(-c2ccc3nnc(C(F)(F)c4ccc5ncccc5c4)n3n2)cn1
Z-AUC [1]: -0.354 (inactive)
Z-AUC [1, 3]: 0.00451
Z-AUC ([1]; measured here: PEO4 Z-AUC): 0.204

CC(=O)NC(C)c1ccc(Oc2ccc(OC(C)C)cc2)cc1 (configuration not stated)
Z-AUC [1]: 0.0363 (inactive)
Z-AUC [1, 3]: 0.0694
Z-AUC ([1]; measured here: PEO4 Z-AUC): -0.363

COc1ccc(COc2cc3oc(=O)c4cc(C(C)O)ccc4c3cc2OC)cc1 (configuration not stated)
Z-AUC [1]: 1.06 (inactive)
Z-AUC [1, 3]: 0.636
Z-AUC ([1]; measured here: PEO4 Z-AUC): 1.09

O=C(Nc1cccnc1)N1CCC(Cc2cccc(Oc3ccc(C(F)(F)F)cn3)c2)CC1
Z-AUC [1]: -0.589 (inactive)
Z-AUC [1, 3]: -1.46
Z-AUC ([1]; measured here: PEO4 Z-AUC): -1.18

O=C1CCCC2=C1C(c1[nH]ncc1Cl)N=C(Nc1nc3ccccc3o1)N2 (configuration not stated)
Z-AUC [1]: 0.0101 (inactive)
Z-AUC [1, 3]: 0.851
Z-AUC ([1]; measured here: PEO4 Z-AUC): 0.0586

Cc1ccnc(NS(=O)(=O)c2ccc(NC(=O)Nc3ccc(S(=O)(=O)Nc4nccc(C)n4)cc3)cc2)n1
Z-AUC [1]: -1 (inactive)
Z-AUC [1, 3]: -0.318
Z-AUC ([1]; measured here: PEO4 Z-AUC): 0.813

CCc1cncnc1N1CCN(Cc2nc3ccc(C(F)(F)F)cc3[nH]2)CC1
Z-AUC [1]: -0.0922 (inactive)
Z-AUC [1, 3]: -0.164
Z-AUC ([1]; measured here: PEO4 Z-AUC): 0.451

Cc1cc(-c2ccc(CC(=O)Nc3ccc(-c4cccnc4)cc3)cc2)ccn1
Z-AUC [1]: 1.38 (inactive)
Z-AUC [1, 3]: 0.679
Z-AUC ([1]; measured here: PEO4 Z-AUC): 0.307

CCCn1c(=O)c2[nH]c(C34CC5CC3C[C@@H](C5)C4)nc2n(CCC)c1=O
Z-AUC [1]: 0.471 (inactive)
Z-AUC [1, 3]: 0.393
Z-AUC ([1]; measured here: PEO4 Z-AUC): 0.158

CCC(C)(C)C(=O)O[C@H]1C[C@@H](C)C=C2C=C[C@H](C)[C@H](CC[C@@H]3C[C@@H](O)CC(=O)O3)[C@H]21
Z-AUC [1]: 1.29 (inactive)
Z-AUC [1, 3]: 1.6
Z-AUC ([1]; measured here: PEO4 Z-AUC): 2.06

CCOc1cc(N2CCC(O)CC2)ccc1Nc1ncc2c(n1)N(C)c1ccccc1C(=O)N2C
Z-AUC [1]: -0.264 (inactive)
Z-AUC [1, 3]: 0.271
Z-AUC ([1]; measured here: PEO4 Z-AUC): 0.379

CCCCCCCc1ccc(CCc2cccc(O)c2C(=O)O)cc1
Z-AUC [1]: 1.13 (inactive)
Z-AUC [1, 3]: 0.41
Z-AUC ([1]; measured here: PEO4 Z-AUC): 0.518

Cc1cnc(Nc2ccc(OCCN3CCCC3)cc2)nc1Nc1cccc(S(=O)(=O)NC(C)(C)C)c1
Potency [1]: 1.95 µM (active)
Z-AUC [1, 3]: -1.63
Z-AUC ([1]; measured here: PEO4 Z-AUC): -1.56

COc1ccc(C2=N[C@H](c3ccc(Cl)cc3)[C@H](c3ccc(Cl)cc3)N2C(=O)N2CCNC(=O)C2)c(OC(C)C)c1
Z-AUC [1]: 0.858 (inactive)
Z-AUC [1, 3]: 0.454
Z-AUC ([1]; measured here: PEO4 Z-AUC): 1.13

CCC(=O)N[C@H]1CC[C@H](C(=O)N(C)c2ccc(-c3nc4ccccc4o3)cc2)C1
Z-AUC [1]: -0.0495 (inactive)
Z-AUC [1, 3]: -0.000542
Z-AUC ([1]; measured here: PEO4 Z-AUC): 0.214

CCc1cc(Nc2nccc(-c3c(-c4ccc(OC)c(C(=O)Nc5c(F)cccc5F)c4)nc4ccccn34)n2)c(OC)cc1N1CCC(N2CCN(S(C)(=O)=O)CC2)CC1
Z-AUC [1]: -0.4 (inactive)
Z-AUC [1, 3]: -0.657
Z-AUC ([1]; measured here: PEO4 Z-AUC): -0.933

CCCC(CCC)C(=O)O
Z-AUC [1]: 0.56 (inactive)
Z-AUC [1, 3]: 0.704
Z-AUC ([1]; measured here: PEO4 Z-AUC): 0.624

COc1ccccc1-c1cccc(-c2c(O)c3cc(C#N)c(Cl)cc3[nH]c2=O)c1
Z-AUC [1]: 0.395 (inactive)
Z-AUC [1, 3]: 0.311
Z-AUC ([1]; measured here: PEO4 Z-AUC): 0.381
z-score [2, 4]: 1.05
z-score [2, 5]: -0.0424
z-score [2, 6]: 0.756

C[C@]12CCC(=O)C=C1CC[C@@H]1[C@@H]2[C@@H](O)C[C@@]2(C)[C@H]1CC[C@]2(O)C(=O)CO
Z-AUC [1]: 0.00041 (inactive)
Z-AUC [1, 3]: 0.66
Z-AUC ([1]; measured here: PEO4 Z-AUC): -0.19

CC(C)(C)NCC(O)c1ccc(O)c(CO)c1 (configuration not stated)
Z-AUC [1]: 0.197 (inactive)
Z-AUC [1, 3]: 0.915
Z-AUC ([1]; measured here: PEO4 Z-AUC): 0.881
z-score [2, 4]: 0.712
z-score [2, 5]: 0.591
z-score [2, 6]: 2.94

COc1cc2c(cc1OC)CN(CCc1ccc(NC(=O)c3cccc4c(=O)c5cccc(OC)c5[nH]c34)cc1)CC2
Z-AUC [1]: 1.13 (inactive)
Z-AUC [1, 3]: 0.952
Z-AUC ([1]; measured here: PEO4 Z-AUC): 0.963

CNC(=O)c1ccc(C)c(-n2c(C)cc(OCc3ccc(F)cc3F)c(Br)c2=O)c1
Z-AUC [1]: -0.231 (inactive)
Z-AUC [1, 3]: -0.585
Z-AUC ([1]; measured here: PEO4 Z-AUC): -0.46
z-score [2, 4]: 0.451
z-score [2, 5]: 1.43
z-score [2, 6]: 0.519

c1ccc([C@H]2CN3CCSC3=N2)cc1
Z-AUC [1]: -0.761 (inactive)
Z-AUC [1, 3]: -0.401
Z-AUC ([1]; measured here: PEO4 Z-AUC): -0.638
z-score [2, 4]: 0.343
z-score [2, 5]: 0.703
z-score [2, 6]: 0.523

Cn1cnc2c(F)c(Nc3ccc(Br)cc3Cl)c(C(=O)NOCCO)cc21
Z-AUC [1]: 0.189 (inactive)
Z-AUC [1, 3]: 0.0472
Z-AUC ([1]; measured here: PEO4 Z-AUC): -0.246

CCC(C)N(C)C(=O)c1cc2ccccc2c(-c2ccccc2Cl)n1 (configuration not stated)
Z-AUC [1]: -0.72 (inactive)
Z-AUC [1, 3]: -0.771
Z-AUC ([1]; measured here: PEO4 Z-AUC): -0.805
z-score [2, 4]: 0.652
z-score [2, 5]: 0.425
z-score [2, 6]: -0.135

Cc1n[nH]c(C)c1Cc1sc2c(c1C(=O)N1C[C@H](O)CO1)c(=O)n(C)c(=O)n2CC(C)C
Z-AUC [1]: -0.106 (inactive)
Z-AUC [1, 3]: -0.977
Z-AUC ([1]; measured here: PEO4 Z-AUC): -0.228
z-score [2, 4]: 0.549
z-score [2, 5]: 0.656
z-score [2, 6]: 0.704

OC[C@H](Cc1ccccc1)Nc1nc(Oc2ccc3c(c2)CCC3)nc2c1ncn2Cc1ccc(-c2ccccc2)cc1
Z-AUC [1]: 0.712 (inactive)
Z-AUC [1, 3]: 0.249
Z-AUC ([1]; measured here: PEO4 Z-AUC): 0.323
